Results filed as inconclusive are left out. Values without a mark were called inactive. Activity calls are given as the source filed them. Calls follow the shape of the dose curve; as a rule, active = well fitted inhibition curve with a large enough effect; inconclusive = small, poorly fitted or top-dose-only effect; inactive = flat fitted curve, though single readings scatter.
Each compound was assayed on Zika virus NS2B-NS3 protease (assay: Primary screen GU AMC qHTS for Zika virus inhibitors (AID 1347154; also: nearly all actives have a fitted effect of over 70% in size;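 as to activity change, negative = inhibition: 0% = no-inhibitor control and -100% = no-enzyme control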)). Conditions: Zika NS2B-NS3 unlinked protease, AMC fluorogenic substrate; series mostly up to 54.1 µM; activity change, negative = inhibition: at the top concentration.
Outline: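 Fluorogenic AMC-substrate cleavage by noncovalent NS2B-NS3 protease complex (25 nM, pH 8.0 Tris buffer with Tween 20) followed for 15 minutes at room temperature (~20% conversion). Percent inhibition from ex340/em450 signal change, fitted by 4-parameter Hill equation.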
Potency is read from the fitted curve at half-maximal effect.

Row | Structure (SMILES) | activity change, negative = inhibition | Potency
1 | ClCCN1CCCC1 | -4.84% | 
2 | CC(C)NC(C)C | 4.4% | 
3 | C[C@]12CCC(=O)C=C1CC[C@@H]1[C@@H]2CC[C@]2(C)C(=O)CC[C@@H]12 |  | inactive
4 | O=C1c2ccccc2C(=O)C1C(=O)C(c1ccccc1)c1ccccc1 | 0.91% | 
5 | C#CC(O)(C=CCl)CC (stereo not drawn) | -2.5% | 
6 | c1ccc(CN2CCNCC2)cc1 | -4.18% [at 194 µM] | 
7 | CCN(CC)C(=O)[C@@H]1C=C2c3cccc4[nH]cc(c34)C[C@H]2N(C)C1 |  | 35.5 µM (active)
8 | CCN(CC)CCc1c[nH]c2ccccc12 | 1.32% [at 194 µM] | 
9 | O=C1CN=C(c2ccccc2)c2cc([N+](=O)[O-])ccc2N1 | -4.17% | 
10 | CCC(C)C(C)(COC(N)=O)COC(N)=O (stereo not drawn) | -4.69% | 
11 | COP(=S)(OC)SCN1C(=O)c2ccccc2C1=O | 5.39% | 
12 | CC(=O)C1CCOC1=O (stereo not drawn) | -4.62% | 
13 | NNc1ccccc1 | -1.21% | 
14 | CCCOC(=O)c1cncn1C(C)c1ccccc1 (stereo not drawn) | 2.26% | 
15 | C[C@@H](N)[C@@H](O)c1ccccc1 | -4.99% | 
16 | CC(C)C[C@H](CN)CC(=O)O | -9.38% | 
17 | C=CCN1C[C@H](C)N([C@H](c2ccc(C(=O)N(CC)CC)cc2)c2cccc(OC)c2)C[C@H]1C |  | inactive
18 | C[C@H]1[C@@H]2Cc3ccc(O)cc3[C@@]1(C)CCN2C | 2.69% [at 194 µM] | 
19 | COP(=S)(OC)Oc1ccc(S(=O)(=O)N(C)C)cc1 | -1.75% | 

Row | Structure (SMILES) | activity change, negative = inhibition | Potency
20 | C=CCC1(C(C)CC)C(=O)NC(=O)NC1=O (stereo not drawn) | -0.25% | 
21 | CC(=O)NC1CCSC1=O (stereo not drawn) | -1.21% | 
22 | CC(Cc1ccccc1)N(C)Cc1ccco1 (stereo not drawn) | -2.79% | 
23 | COc1ccc2c3c1O[C@H]1[C@H](O)CC[C@H]4[C@@H](C2)N(C)CC[C@@]341 | 3.88% [at 104 µM] | 
24 | C[C@]12Cc3cn[nH]c3C[C@@H]1CC[C@@H]1[C@@H]2CC[C@@]2(C)[C@H]1CC[C@]2(C)O | -3.31% | 
25 | Nc1ccccc1 | -1.4% | 
26 | Clc1cccc(SC2CCNCC2)n1 |  | inactive
27 | CC(C)=CC1C(C(=O)OCN2C(=O)C3=C(CCCC3)C2=O)C1(C)C (stereo not drawn) | -8.82% | 
28 | NC(=O)c1cc([N+](=O)[O-])cc([N+](=O)[O-])c1 | 0.572% | 
29 | CC(C)(N)Cc1ccccc1Cl | 7.06% | 
30 | CCN[C@H](C)Cc1cccc(C(F)(F)F)c1 | 1.36% [at 104 µM] | 
31 | CCCCC/C=C\C/C=C\C/C=C\C/C=C\CCCC(=O)NCC(=O)O |  | 25.6 µM (active)
32 | CC[N+]1(CC)CCC(OC(=O)C(O)(c2ccccc2)c2ccccc2)C1 (stereo not drawn) | -1.52% | 
33 | CC(=O)OCC1=C(C(=O)O)N2C(=O)[C@@H](N)[C@H]2SC1 | 2.84% [at 25.8 µM] | 
34 | CCC1(c2ccccc2)C(=O)N(COC)C(=O)N(COC)C1=O | 5.63% | 
35 | CCC1(CC)C(=O)C=CNC1=O | -2.01% | 
36 | NC1=NC(=O)C(c2ccccc2)O1 (stereo not drawn) | 1.16% | 
37 | C[C@]12CC[C@H]3[C@@H](CCC4=CC(=O)CC[C@@H]43)[C@@H]1CC[C@@H]2OC(=O)CCC1CCCCC1 | -11.2% | 
38 | CN1C(=O)COc2c(C(=O)NC3CN4CCC3CC4)cc(Cl)cc21 (stereo not drawn) |  | inactive

— PubChem BioAssay (NCATS)
